Screens (PubChem)
DAGLB inh – DAGLB lipase inhibitors, primary screen, biochemical, fluorescence, HTS; hit rate 0.059% among 340,000; Diacylglycerol lipase-beta (Homo sapiens), Q8NCG7; HEK293T DAGLB membrane lysate, EnzChek fluorogenic substrate; inhibition, % at 5.17 µM; AID 504411, 2011; in the data active means inhibition above about 34%;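 further: 0% = enzyme with vehicle and 100% = wells lacking enzyme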
PLC-beta3 inh – human PLC-beta3 inhibitors, primary screen, biochemical, fluorescence. 1-phosphatidylinositol 4,5-bisphosphate phosphodiesterase beta-3 (Homo sapiens), Q01970. Purified PLC-beta3, fluorogenic substrate. inhibition, % at 12.2 µM. hit rate 0.18% among 370,000. AID 720704, 2013; in the data active means inhibition above about 11%;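 further: 0% = median of compound wells on plate and 100% = full blocker control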
PLC-gamma1 inh – PLC-gamma1 enzyme inhibitors, primary screen, biochemical, fluorescence, purified enzyme; fluorogenic substrate; inhibition, % at 12.2 µM; hit rate 0.84% among 370,000; in the data active means inhibition above about 9.5%
sPLA2-III inh – human group III sPLA2 inhibitors, primary screen, biochemical, QFRET, BODIPY PC-A2 liposome substrate; QFRET BODIPY PC-A2 liposome hydrolysis, fluorescence; hit rate 0.56% among 370,000; inhibition, % at 12.2 µM; Group 3 secretory phospholipase A2 (Homo sapiens), Q9NZ20;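 active means inhibition above mean plus 3 SD of compounds lying within the high and low control bounds, cut at about 19% in these data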;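 further: 0% = median of test compound wells and 100% = no enzyme DMSO wells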
Target sequence (Q9NZ20 whole entry, looked up): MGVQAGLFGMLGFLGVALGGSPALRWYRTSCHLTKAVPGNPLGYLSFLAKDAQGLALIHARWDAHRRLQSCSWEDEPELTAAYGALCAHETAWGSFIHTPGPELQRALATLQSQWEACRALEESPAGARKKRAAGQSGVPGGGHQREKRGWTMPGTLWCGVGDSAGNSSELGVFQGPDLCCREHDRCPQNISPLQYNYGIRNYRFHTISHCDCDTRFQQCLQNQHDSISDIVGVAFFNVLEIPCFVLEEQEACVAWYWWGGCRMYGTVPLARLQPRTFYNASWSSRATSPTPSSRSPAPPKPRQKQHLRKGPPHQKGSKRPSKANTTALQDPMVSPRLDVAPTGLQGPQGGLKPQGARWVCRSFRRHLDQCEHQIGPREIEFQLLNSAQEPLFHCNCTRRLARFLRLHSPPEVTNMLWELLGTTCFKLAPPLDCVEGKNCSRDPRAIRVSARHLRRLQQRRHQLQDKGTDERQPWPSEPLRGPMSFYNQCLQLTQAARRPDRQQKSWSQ
sPLA2 confirm – human group III sPLA2 inhibitors, confirmation, biochemical, QFRET, triplicate; shares compounds with sPLA2-III inh; recombinant hGIII-sPLA2, BODIPY PC-A2 QFRET fluorescence; inhibition, % at 12.2 µM; hit rate 34% among 2,000;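 active means mean inhibition across triplicates above the hit cutoff set in the earlier primary screen, cut at about 19% in these data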;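 further: 0% = enzyme with DMSO and 100% = DMSO wells lacking enzyme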
BODIPY interf – 535nm fluorescence optical interference, confirmation, artefact control for HGIII-sPLA2 inhibitor project, biochemical, QFRET; AID 743282, 2014; shares compounds with sPLA2-III inh; hit rate 8.5% among 2,000; BODIPY FL product fluorescence interference; inhibition, % at 12.2 µM;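 active means average inhibition above the solvent-only control mean plus 3 SD, cut at about 6% in these data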;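 further: 0% = DMSO with substrate plus product and 100% = DMSO with substrate alone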
Starred values were filed as active, the others as inactive; . = no result given. A selection: hits, their analogues and other compounds. The true share with any hit is near 1.5%.

SMILES | DAGLB inh | PLC-beta3 inh | PLC-gamma1 inh | sPLA2-III inh | sPLA2 confirm | BODIPY interf
O=[N+]([O-])c1ccc(NCCO)c2ncccc12 | 3 | -2 | -2 | 22* | 4 | -1
CCCCc1ccc2[nH]cc(CCN)c2c1 | 1 | 2 | 3 | 30* | 8 | -14
CC1OC(OC2CC(O)C3(CO)C4C(O)CC5(C)C(C6=CC(=O)OC6)CCC5(O)C4CCC3(O)C2)C(O)C(O)C1O (stereo not drawn) | -4 | -3 | 9 | 28* | 4 | -6
CN(C)CC1CSCCC1(O)c1ccc(Cl)cc1 (stereo not drawn) | 1 | 3 | 1 | 4 | . | .
COC(=O)C1(N(C)c2ccccc2)CCN(Cc2ccccc2)CC1 | . | 0 | -3 | 3 | . | .
Cc1cc(-c2cc(C)c(N)c(C)c2)cc(C)c1N | 1 | 8 | -1 | 22* | 22* | 1
